# Results taken from publication PMC7862700, “An all-to-all approach to the identification of sequence-specific readers for epigenetic DNA modifications on cytosine”.
# Assays:
# Assay in all cases: DAPPL (digital affinity profiling via proximity ligation, sequencing); 10 mM Tris-HCl pH 7.5, 50 mM NaCl, 1 mM DTT, 4% glycerol, room temperature, 30 min; GST-TFs on glutathione beads, 16-mer random dsDNA library, 0.1% formaldehyde crosslink after washing; high values mean tight binding
# FEV = biological target: T1, FEV (Homo sapiens, UniProt Q99581 1-238); details: protein: recombinant; tags: N-terminal GST; dsDNA, one strand shown
# T1 sequence: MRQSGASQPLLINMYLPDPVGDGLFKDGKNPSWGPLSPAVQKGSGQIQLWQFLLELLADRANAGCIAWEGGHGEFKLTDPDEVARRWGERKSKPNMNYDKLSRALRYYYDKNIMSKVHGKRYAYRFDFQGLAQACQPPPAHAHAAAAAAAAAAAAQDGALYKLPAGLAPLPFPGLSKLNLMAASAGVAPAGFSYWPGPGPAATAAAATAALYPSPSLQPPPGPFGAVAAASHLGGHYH
# Method in brief: (§1)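 Pools were built from human transcription factors expressed in yeast as GST fusions, captured on glutathione beads and DNA-barcoded, along with a tag-only sample. Incubation with 200 nmole of a 16-mer random double-stranded DNA library lasted 30 min at room temperature in Tris/NaCl/DTT/glycerol buffer, and was followed by washing, 0.1% formaldehyde crosslinking, proximity ligation, PCR amplification and Illumina NextSeq500 sequencing. Binding signal is the quotient of each hexamer's read frequency for a factor and its frequency for the tag-only sample.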
# ETV5 = ETV5 (Homo sapiens, UniProt P41161 1-510); details: protein: recombinant; tags: N-terminal GST; dsDNA, one strand shown
# ETV5, sequence (P41161 whole entry): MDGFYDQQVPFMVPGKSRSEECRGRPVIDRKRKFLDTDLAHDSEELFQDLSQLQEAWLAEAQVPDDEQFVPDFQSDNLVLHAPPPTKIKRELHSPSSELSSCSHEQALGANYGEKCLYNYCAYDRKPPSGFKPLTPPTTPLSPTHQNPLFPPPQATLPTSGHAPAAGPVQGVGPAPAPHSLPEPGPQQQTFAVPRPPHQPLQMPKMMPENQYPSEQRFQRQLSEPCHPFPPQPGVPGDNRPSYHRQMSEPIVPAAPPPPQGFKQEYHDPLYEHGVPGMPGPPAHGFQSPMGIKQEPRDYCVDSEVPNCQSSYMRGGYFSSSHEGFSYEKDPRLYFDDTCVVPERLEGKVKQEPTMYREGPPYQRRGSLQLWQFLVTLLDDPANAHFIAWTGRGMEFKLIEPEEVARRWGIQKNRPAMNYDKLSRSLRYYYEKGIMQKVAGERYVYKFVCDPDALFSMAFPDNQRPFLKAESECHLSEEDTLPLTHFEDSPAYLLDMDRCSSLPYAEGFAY
# Method in brief: as §1
# HSF1 = HSF1 (Homo sapiens, UniProt Q00613 1-529); details: protein: recombinant; tags: N-terminal GST; chain copies: 3; dsDNA, one strand shown
# HSF1, sequence (Q00613 whole entry): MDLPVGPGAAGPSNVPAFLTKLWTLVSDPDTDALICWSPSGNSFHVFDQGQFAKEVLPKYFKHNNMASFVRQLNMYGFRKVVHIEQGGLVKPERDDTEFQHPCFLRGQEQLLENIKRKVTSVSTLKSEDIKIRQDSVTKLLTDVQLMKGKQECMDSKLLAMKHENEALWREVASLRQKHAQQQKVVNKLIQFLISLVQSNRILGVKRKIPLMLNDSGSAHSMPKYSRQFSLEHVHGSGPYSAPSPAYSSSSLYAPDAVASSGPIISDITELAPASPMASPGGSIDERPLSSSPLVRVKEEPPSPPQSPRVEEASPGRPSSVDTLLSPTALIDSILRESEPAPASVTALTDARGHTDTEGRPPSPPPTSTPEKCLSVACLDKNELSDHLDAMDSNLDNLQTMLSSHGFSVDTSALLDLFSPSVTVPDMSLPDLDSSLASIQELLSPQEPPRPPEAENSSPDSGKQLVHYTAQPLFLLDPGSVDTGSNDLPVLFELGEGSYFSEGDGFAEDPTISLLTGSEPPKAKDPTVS
# Method in brief: as §1
# SPIC = biological target: T2, SPIC (Homo sapiens, UniProt Q8N5J4 1-248); details: protein: recombinant; tags: N-terminal GST; dsDNA, one strand shown
# T2 sequence: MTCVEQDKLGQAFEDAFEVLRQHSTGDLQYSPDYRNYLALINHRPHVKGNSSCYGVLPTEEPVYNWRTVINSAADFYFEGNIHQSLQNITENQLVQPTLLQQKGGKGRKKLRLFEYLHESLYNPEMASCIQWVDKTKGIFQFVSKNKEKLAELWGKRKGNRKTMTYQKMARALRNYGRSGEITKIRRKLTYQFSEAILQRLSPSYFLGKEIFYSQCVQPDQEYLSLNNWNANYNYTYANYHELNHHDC
# Method in brief: as §1
# ELF4 = ELF4 (Homo sapiens, UniProt Q99607 1-663); details: protein: recombinant; tags: N-terminal GST; dsDNA, one strand shown
# ELF4, sequence (Q99607 whole entry): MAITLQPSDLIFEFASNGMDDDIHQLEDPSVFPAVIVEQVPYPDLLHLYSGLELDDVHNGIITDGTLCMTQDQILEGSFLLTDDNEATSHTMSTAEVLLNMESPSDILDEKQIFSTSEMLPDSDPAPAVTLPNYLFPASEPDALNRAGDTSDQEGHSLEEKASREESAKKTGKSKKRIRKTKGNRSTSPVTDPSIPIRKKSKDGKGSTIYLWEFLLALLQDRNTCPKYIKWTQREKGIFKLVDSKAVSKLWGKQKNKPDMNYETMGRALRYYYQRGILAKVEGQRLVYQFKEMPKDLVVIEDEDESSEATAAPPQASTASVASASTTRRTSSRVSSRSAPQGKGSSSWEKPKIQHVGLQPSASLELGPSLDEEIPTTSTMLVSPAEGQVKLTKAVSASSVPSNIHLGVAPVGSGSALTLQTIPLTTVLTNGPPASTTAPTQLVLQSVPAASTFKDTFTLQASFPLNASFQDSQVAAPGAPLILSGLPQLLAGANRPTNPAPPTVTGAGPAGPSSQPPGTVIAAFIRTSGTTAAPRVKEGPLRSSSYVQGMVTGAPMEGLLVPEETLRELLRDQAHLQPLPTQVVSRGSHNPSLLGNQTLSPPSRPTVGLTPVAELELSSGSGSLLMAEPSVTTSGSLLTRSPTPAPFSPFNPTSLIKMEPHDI
# Method in brief: as §1
# ELK4 = biological target: T3, ELK4 (Homo sapiens, UniProt P28324-2 1-405); details: protein: recombinant; tags: N-terminal GST; dsDNA, one strand shown
# T3 sequence: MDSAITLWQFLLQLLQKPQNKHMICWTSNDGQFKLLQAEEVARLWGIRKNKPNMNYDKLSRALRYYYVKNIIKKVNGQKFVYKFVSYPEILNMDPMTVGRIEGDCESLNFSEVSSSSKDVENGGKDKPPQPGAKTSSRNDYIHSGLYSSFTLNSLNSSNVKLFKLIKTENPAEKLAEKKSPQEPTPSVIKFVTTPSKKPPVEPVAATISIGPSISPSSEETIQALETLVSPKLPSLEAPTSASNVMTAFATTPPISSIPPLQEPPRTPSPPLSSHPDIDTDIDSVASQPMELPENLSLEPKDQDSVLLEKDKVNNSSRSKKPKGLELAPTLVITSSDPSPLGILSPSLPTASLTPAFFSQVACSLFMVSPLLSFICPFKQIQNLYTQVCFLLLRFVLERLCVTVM
# Method in brief: as §1
# ETV2 = biological target: T4, ETV2 (Homo sapiens, UniProt O00321 1-342); details: protein: recombinant; tags: N-terminal GST; dsDNA, one strand shown
# T4 sequence: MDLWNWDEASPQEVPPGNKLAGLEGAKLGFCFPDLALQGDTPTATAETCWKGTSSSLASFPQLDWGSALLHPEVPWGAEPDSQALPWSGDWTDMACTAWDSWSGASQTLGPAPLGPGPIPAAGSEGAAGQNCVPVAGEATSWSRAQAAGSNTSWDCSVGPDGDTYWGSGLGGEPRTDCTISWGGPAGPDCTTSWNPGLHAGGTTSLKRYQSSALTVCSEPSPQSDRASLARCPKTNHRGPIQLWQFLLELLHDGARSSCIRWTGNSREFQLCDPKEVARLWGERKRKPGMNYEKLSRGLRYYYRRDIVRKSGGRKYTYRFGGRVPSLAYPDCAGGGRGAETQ
# Method in brief: as §1
# ELF3 = biological target: T5, ELF3 (Homo sapiens, UniProt P78545 1-371); details: protein: recombinant; tags: N-terminal GST; dsDNA, one strand shown
# T5 sequence: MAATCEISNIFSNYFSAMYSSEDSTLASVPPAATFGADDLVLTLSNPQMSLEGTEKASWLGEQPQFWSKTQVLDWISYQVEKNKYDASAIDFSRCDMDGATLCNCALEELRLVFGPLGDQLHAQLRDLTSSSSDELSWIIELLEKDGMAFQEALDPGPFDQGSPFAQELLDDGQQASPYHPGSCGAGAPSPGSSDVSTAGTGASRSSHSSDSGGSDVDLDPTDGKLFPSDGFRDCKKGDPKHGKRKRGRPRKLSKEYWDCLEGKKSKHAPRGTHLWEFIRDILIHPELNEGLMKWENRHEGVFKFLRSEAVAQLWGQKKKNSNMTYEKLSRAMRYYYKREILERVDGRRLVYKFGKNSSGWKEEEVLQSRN
# Method in brief: as §1
# CRX = CRX (Homo sapiens, UniProt O43186 1-299); details: protein: recombinant; tags: N-terminal GST; dsDNA, one strand shown
# CRX, sequence (O43186 whole entry): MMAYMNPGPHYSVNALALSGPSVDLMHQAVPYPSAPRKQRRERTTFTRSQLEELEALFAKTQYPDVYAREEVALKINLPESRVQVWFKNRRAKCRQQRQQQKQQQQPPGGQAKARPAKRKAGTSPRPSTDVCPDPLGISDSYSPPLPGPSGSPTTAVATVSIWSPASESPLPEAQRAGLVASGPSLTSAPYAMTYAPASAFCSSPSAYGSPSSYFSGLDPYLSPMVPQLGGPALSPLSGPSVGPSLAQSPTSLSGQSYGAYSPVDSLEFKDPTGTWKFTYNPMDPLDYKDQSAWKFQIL
# Method in brief: as §1
# ETV1 = ETV1 (Homo sapiens, UniProt P50549 1-477); details: protein: recombinant; tags: N-terminal GST; dsDNA, one strand shown
# ETV1, sequence (P50549 whole entry): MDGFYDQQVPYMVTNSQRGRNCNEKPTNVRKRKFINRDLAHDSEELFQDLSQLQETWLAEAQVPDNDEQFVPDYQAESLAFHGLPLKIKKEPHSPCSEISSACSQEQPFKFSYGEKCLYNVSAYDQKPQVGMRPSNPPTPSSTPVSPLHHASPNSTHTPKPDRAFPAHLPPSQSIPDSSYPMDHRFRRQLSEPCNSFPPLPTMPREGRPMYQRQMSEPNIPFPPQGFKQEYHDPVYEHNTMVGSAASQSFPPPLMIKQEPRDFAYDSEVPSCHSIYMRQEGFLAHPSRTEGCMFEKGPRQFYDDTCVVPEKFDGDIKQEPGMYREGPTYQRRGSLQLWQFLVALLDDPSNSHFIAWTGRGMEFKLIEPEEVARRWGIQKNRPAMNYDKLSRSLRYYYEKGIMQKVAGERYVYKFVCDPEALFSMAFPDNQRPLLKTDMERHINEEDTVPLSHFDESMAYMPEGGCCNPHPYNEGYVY
# Method in brief: as §1
sequence,measurement,setting,value
ATTAAA,binding signal,FEV,"1.1 fold enrichment (6-mer frequency, TF over GST control)"
same,binding signal,ETV5,"1.2 fold enrichment (6-mer frequency, TF over GST control)"
same,binding signal,HSF1,"1.97 fold enrichment (6-mer frequency, TF over GST control)"
same,binding signal,SPIC,"1.14 fold enrichment (6-mer frequency, TF over GST control)"
same,binding signal,ELF4,"1.16 fold enrichment (6-mer frequency, TF over GST control)"
same,binding signal,ELK4,"1.1 fold enrichment (6-mer frequency, TF over GST control)"
same,binding signal,ETV2,"1.16 fold enrichment (6-mer frequency, TF over GST control)"
same,binding signal,ELF3,"1.05 fold enrichment (6-mer frequency, TF over GST control)"
same,binding signal,CRX,"2.99 fold enrichment (6-mer frequency, TF over GST control)"
same,binding signal,ETV1,"1.18 fold enrichment (6-mer frequency, TF over GST control)"
